Measurements taken from PubChem BioAssay (NCI).
The panel holds about 83,000 compounds, 20% with a hit somewhere; the sample as a whole holds those more often.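 Single-concentration screen, 48 h exposure, 96-well plates. Endpoint: percent growth. Below 10 = active.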 Unmarked numbers belong to inactive results. Activity calls are given as the source filed them.

Experiments:
Experiment in all cases: NCI-60 one-dose screen, 48 h (100 = growth as untreated, 0 = no growth, -100 = all killed)
Conditions in all cases: 10 µM unless noted
[1] = test system: HCT-15 colon
[2] = test system: HT29 colon
[3] = test system: SNB-75 CNS
[4] = test system: SNB-19 CNS
[5] = test system: U251 CNS
[6] = test system: PC-3 prostate
[7] = test system: SK-MEL-5 melanoma
[8] = test system: UACC-62 melanoma
[9] = test system: LOX IMVI melanoma
[10] = test system: SK-MEL-28 melanoma

Compound | growth [1] | growth [2] | growth [3] | growth [4] | growth [5] | growth [6] | growth [7] | growth [8] | growth [9] | growth [10]
COc1cc(C2=NN(C(C)=O)C(c3ccc(N(C)C)cc3)C2)cc(OC)c1OC (stereo not given) | 102% | 108% | 96.2% | 89.8% | 97.3% | 105% | 91.1% | 87.9% | 96.5% | 106%
Cc1c2cnccc2c(C)c2c1c1cc(C3OCCCO3)ccc1n2C | 1.16% (active) | 1.09% (active) | -23% (active) | -3.48% (active) | -1.98% (active) | 2.08% (active) | -95.8% (active) | -43.6% (active) | -23.6% (active) | -29.6% (active)
COc1ccc(C2=CN3CC=CCC3CC2=O)cc1 (stereo not given) | 108% | 84.5% | 103% | 107% | 91.4% | 81.9% | 96.4% | 99.5% | 99.8% | 112%
CN1CCN(c2ccc3c(c2)nc(NNC(=O)c2cnccn2)c2cccn23)CC1 | 23.9% | 28.6% | 66.7% | 34.9% | 32.2% | 47.3% | 31.2% | 12.9% | 10.3% | 24.8%
COc1cc(C(=O)C(=O)c2cc(OC)c(O)c(OC)c2)cc(OC)c1O | 103% | 103% | 91.6% | 99.8% | 98.4% | 112% | 104% | 89.8% | 97% | 107%
CCN(CC)c1ccc(/C=N\NC(=O)c2cccc(Nc3ccnc(C(F)(F)F)c3)c2)c(O)c1 | 28.7% | 11.7% | 34.7% | 15.9% | 13.1% | 18.9% | -52.2% (active) | -12.2% (active) | -6.15% (active) | 64.8%
N=c1sc(Cc2cc(Cl)ccc2Cl)cn1CC(=O)c1ccccc1 | 23.5% | 16.1% | 5.16% (active) | 63.6% | 40.4% | 62.5% | 37.3% | 17.1% | 25.1% | 58.5%
COc1ccc(/C(C)=C(\c2ccc(Cl)cc2)c2ccc(OCCN3CCCC3)cc2)cc1 | 7.96% (active) | -18.1% (active) | 91.4% | 52.1% | 19.4% | 32.7% | -63.2% (active) | -0.373% (active) | -46.5% (active) | -16.8% (active)
CN1CCN(c2ccc(NC(=O)c3cncnc3Nc3ccc4c(ccn4Cc4cccc(F)c4)c3)cc2)CC1 | -6.2% (active) | -39.8% (active) | 67.4% | 77.7% | 6.24% (active) | 66.2% | 59.6% | 54.3% | -80.9% (active) | -85.2% (active)
O=C1NC(=O)c2c1c1c3ccccc3[nH]c1c1oc3cc(Br)ccc3c21 | 70.4% | 76.9% | 31.4% | 72.8% | 65.5% | 42.3% | 55.9% | 48.5% | 59.9% | 92.6%
N=C(N)SCc1cccc2c(CSC(=N)N)cccc12 | 108% | 108% | 91.7% | 93.5% | 89.2% | 97.4% | 109% | 96.6% | 97.7% | 109%
CC(C)c1ccc(NC(=O)Nc2ccc(NC(=O)c3ccccc3N)cc2)cc1 | 50.7% | 26.5% | 26.3% | 55.5% | 35.6% | 47.6% | 24.3% | 3% (active) | 20.9% | 39.9%
CCOc1ccc(NC(=O)c2cc(OC)c(OC)c(OC)c2)cc1 | 31.8% | 11.5% | 30.5% | 49.6% | 30.1% | 29.9% | 28.7% | 35.7% | 35.5% | 66.4%
CCn1cc(C(=O)N/N=C/c2ccc(Br)cc2)c(=O)c2cc(F)c(N3CCNC(C)C3)c(F)c21 (stereo not given) | -18.9% (active) | -31.7% (active) | 85.6% | 54.5% | 1.38% (active) | 68.3% | 82.4% | 101% | -78.2% (active) | 91.2%
Cc1ccc(Nc2nc(-c3ccc(F)cc3)c(C#N)c(=O)n2C)cc1 | 55% | 78.2% | 30% | 56.2% | 68.2% | 67.9% | 77.2% | 51.8% | 74.3% | 74.1%
CC(=O)c1cc(-c2ccccc2N)n(-c2ccc3c(c2)OCO3)c1C | 13.4% | 6.88% (active) | 22.8% | 18.6% | 14.7% | 30.1% | 2.46% (active) | 25.3% | 35.1% | 52.4%
CCn1cc(CNc2ccc(C(=O)Nc3cc4cc(OC)c(OC)cc4c(C)n3)cc2)c(C)n1 | 23.1% | 54.1% | 77.1% | 90% | 71% | 18.6% | 1.46% (active) | 6.57% (active) | 23.9% | 50.4%
COc1ccc2c(O)c(/C=C3\N=Nc4ccccc43)oc2c1C[C@H]1CCNC[C@H]1F | 33.6% | 19.3% | 61.4% | 67.7% | 65.4% | 40.8% | 48.3% | 41.2% | 35% | 68.3%
COc1cc(/C=C\c2cc(/C=C\c3ccc(O)c(OC)c3)n(C(=O)CNc3ccc(Cl)cc3)n2)ccc1O | 11.3% | 15.8% | 25.5% | 45.6% | 16.1% | 33.9% | 15.9% | 10.9% | 11.2% | 49.5%
O=C1CCC(C(=O)NN(c2ccccc2)c2ccccc2)N1 (stereo not given) | 103% | 111% | 89.2% | 100% | 103% | 14.3% | 106% | 94.4% | 95% | 109%
CCCC(O)Cn1ncc(C(=O)OCC)c1NC(=O)NCc1cccc(F)c1 (stereo not given) | 99.7% | 88.8% | 93.6% | 102% | 101% | 83.6% | 101% | 97.1% | 92.7% | 97.8%
O=C(/C=C/c1cccc(Cl)c1)c1cccc(OCCCCOc2cccc(C(=O)/C=C/c3cccc(Cl)c3)c2)c1 | 83.6% | 76.1% | 77.8% | 91% | 68.7% | 92.2% | 98.6% | 72.8% | 30.5% | 99.2%
CCNc1nc(-c2ccc(F)cc2)c(C#N)c(=O)n1C | 56.8% | 57.2% | 37.9% | 60.6% | 65.2% | 42.8% | 57.3% | 44% | 63.2% | 77.5%
Nc1ccc([N+](=O)[O-])cc1N=C/C=C/c1ccccc1 | 42.9% | 28.6% | 86.6% | 72.2% | 56.9% | 72.4% | 56.5% | 63.2% | 49% | 94.8%
O=C(O)CCCn1c(SCc2c(Cl)cccc2Cl)nc2ccsc2c1=O | 30.7% | 4.21% (active) | -13.8% (active) | 31% | 18.1% | 14.5% | 16.8% | 28.3% | 28% | 57.6%
CN(C)c1ccc(C(=NO)c2ccc(N(C)C)cc2)cc1 | 24.4% | 5.39% (active) | 53.6% | 46.3% | 28.1% | 58% | 14.5% | 28.1% | 43.1% | 56.3%
COc1cc(/C=C/c2cc(/C=C/c3ccc(O)c(OC)c3)n(C(=O)Nc3ccc(F)cc3)n2)ccc1O | 10.6% | -41.8% (active) | 26.9% | 20.2% | 13.4% | 9.01% (active) | -8.36% (active) | 2.01% (active) | 4% (active) | 16.7%
